Results filed as inconclusive are left out. The source made the active and inactive calls. Calls follow the shape of the dose curve; as a rule, active = well fitted cell-killing curve with a large enough effect in the repeat runs; inconclusive = weak or mixed curves, or effect the other way; inactive = flat fitted curve, though single readings scatter.
Assay: qHTS assay to identify small molecule antagonists of the androgen receptor (AR) signaling pathway using the MDA cell line in the presence of 0.5 nM R1881 - cell viability counter screen (AID 1259242); also: nearly all actives have a fitted effect of over 45% in size
Conditions: MDA-kb2 viability, CellTiter-Fluor protease fluorescence, 16 h; series mostly up to 92.4 µM
Outline: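 Steps: plate MDA-kb2 cells, rest 5 hr at 37C without CO2; pin in compounds in DMSO; add R1881 to 0.5 nM final; incubate 16 hr; add CellTiter-Fluor, 30 min; read fluorescence.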

Structure (SMILES)	outcome
N=C(N)S(=O)O	inactive
CC[C@@]1(c2ccccc2)NC(=O)N(C)C1=O	inactive
CC(=O)Oc1ccc(C(C)=O)cc1	inactive
Cc1ccc(N)nc1	inactive
CCCOc1ccc(C(=O)OCCN(CC)CC)cc1N	inactive
CCCCCCC(O)CO (stereo not drawn)	inactive
CC(=O)OC/C=C(/C)CCC=C(C)C	inactive
CC(C)(C)OC(=O)c1ccccc1C(=O)O	inactive
CC1=C(O)C(=O)CO1	inactive
O=C(O)Cc1ccccc1Oc1ccc(Cl)cc1Cl	inactive
O=c1c(O)c(O)c1=O	inactive
NCC1CCC(C(=O)Oc2ccc(CCC(=O)O)cc2)CC1 (stereo not drawn)	inactive
Cc1cc(=O)oc2cc(O[C@@H]3SC[C@@H](O)[C@H](O)[C@H]3O)ccc12	inactive
CO/N=C(\C(=O)O)c1csc(NC(=O)CCl)n1	inactive
C=CCN1CCc2nc(N)sc2CC1	inactive
COc1ccc2cc(CCC(C)=O)ccc2c1	inactive
CCCCCCCCC1CO1 (stereo not drawn)	inactive
Cc1nc2ccc(Cl)cc2[nH]1	inactive
CC(C)c1cc(C(C)C)cc(C(C)C)c1	inactive

Structure (SMILES)	outcome
COC(=O)c1ccc(NC(C)=O)cc1OC	inactive
O=S(=O)(O)c1ccc(Cl)cc1	inactive
C=COCCCCO	inactive
C/C(=N\O)c1ccc(OCC(=O)N2CCCCC2)cc1	inactive
Cc1cccc(N)n1	inactive
CCCCCCCCCCCC(C)=O	inactive
CN(C)CCc1c[nH]c2ccc(C[C@H]3COC(=O)N3)cc12	inactive
CC(=O)/C=C/C=C1/C2CCC(C2)C1(C)C (stereo not drawn)	inactive
Cc1ccc(O)c([N+](=O)[O-])c1	inactive
CCCCN=C(N)N=C(N)N	inactive
CN(C)CCC[C@@]1(c2ccc(F)cc2)OCc2cc(C#N)ccc21	inactive
O=C(O)P(=O)(O)O	inactive
CC(=O)SCC(CC(=O)c1ccc(C)cc1)C(=O)O (stereo not drawn)	inactive
CC(C)(C)C(=O)CCc1ccc(Cl)cc1	inactive
Nc1ccc(C(=O)NCC(=O)O)cc1	inactive
NC(=O)CC[C@@H](N)C(=O)O	inactive
C[n+]1ccccc1/C=N/O	inactive
COc1cc2nc(N3CCN(C(=O)C4CCCO4)CC3)nc(N)c2cc1OC (stereo not drawn)	inactive
COc1cnc(NS(=O)(=O)c2ccc(N)cc2)nc1	inactive
